Assay outcomes deposited in PubChem BioAssay by National Center for Advancing Translational Sciences (NCATS).
Shown are actives, neighbours in structure and some others; about 7.4% of the full set was active somewhere.
Rab9 prom act: activates the Rab9 promoter | Huh7 Rab9 promoter-luciferase reporter, luminescence, 24 h | Potency, µM (doses to about 9.22 µM), inactives show at the top dose activation, negative = inhibition, hits mostly activators | AID 485297 | 320,000 compounds, 2.8% hits; note: % of control where 0% means no effect; nearly all actives have a fitted effect of over 60% in size
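Using Huh7 cells stably transfected with Rab9 promoter–luciferase, compounds were incubated 24 h at 37 °C, 5% CO2; luciferase luminescence was read 10 min after reagent addition.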
KinaseGlo FLuc: counter-screen: inhibitors of Kinase-Glo firefly luciferase | Potency, µM (doses to about 38.3 µM), for the others: at the highest dose activity change, negative = inhibition, hits mostly inhibitors | AID 1379 | Kinase-Glo luciferase, ATP luminescence, 8 min | 200,000 compounds, 0.28% hits | Q27757; note: % is set by controls: 0 for no effect and ±100 for the full control effect; nearly all actives have a fitted effect of over 60% in size
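Compounds were added to a substrate mix at pH 7.2 (50 mM imidazole, 10 uM ATP, within the enzyme's linear range), followed by Kinase-Glo detection reagent; luminescence was measured after 8 minutes at ambient temperature.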
NPC1 prom act: NPC1 promoter activation; Huh7 NPC1 promoter luciferase reporter, 24 h; Potency, µM (highest dose often 9.22 µM), for inactives: top-dose activation, most hits filed as activators; 320,000 compounds, 2.4% hits; note: % of control where 0% means no effect; nearly all actives have a fitted effect of over 60% in size
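Luciferase expression driven by the NPC1 promoter was measured in stably transfected Huh7 cells after a 24 h compound incubation, using a luciferase reagent and a luminescence read.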
FLuc counter: counter-screen for miR-21 project: firefly luciferase inhibitors or activators. AID 588342. P08659. purified FLuc, Km substrates, luminescence inhibition. 360,000 compounds, 6.9% hits. Potency, µM (series often up to 57.5 µM), for the others: top-dose activity change, negative = inhibition, usual class: inhibitors;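 note: plate controls were vehicle for no effect and reference inhibitor for full effect; nearly all actives have a fitted effect of over 55% in size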
Target sequence (P08659 whole entry, looked up): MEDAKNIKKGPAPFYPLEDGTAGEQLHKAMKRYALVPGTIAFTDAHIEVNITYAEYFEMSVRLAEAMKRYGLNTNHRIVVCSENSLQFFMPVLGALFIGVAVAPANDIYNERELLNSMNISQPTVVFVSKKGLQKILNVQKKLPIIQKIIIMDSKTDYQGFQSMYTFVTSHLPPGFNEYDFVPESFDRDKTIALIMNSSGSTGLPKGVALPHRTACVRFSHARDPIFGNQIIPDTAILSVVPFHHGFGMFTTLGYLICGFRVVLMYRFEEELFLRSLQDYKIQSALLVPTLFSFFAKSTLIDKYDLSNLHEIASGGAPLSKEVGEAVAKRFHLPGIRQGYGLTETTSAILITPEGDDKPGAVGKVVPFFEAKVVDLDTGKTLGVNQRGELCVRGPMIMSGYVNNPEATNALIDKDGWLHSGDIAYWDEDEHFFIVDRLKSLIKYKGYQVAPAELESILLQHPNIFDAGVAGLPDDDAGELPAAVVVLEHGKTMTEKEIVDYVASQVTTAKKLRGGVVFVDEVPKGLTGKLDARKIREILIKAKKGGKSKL
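Biochemical qHTS of compounds, final roughly 60 µM downward over six points, against 10 nM purified firefly luciferase using Km concentrations of substrates (10 uM D-luciferin, 10 uM ATP) in Tris acetate pH 7.5 buffer; luminescence output.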
ELG1 genotoxic: genotoxicity induction in ELG1-luciferase HEK293T cells. 330,000 compounds, 1.3% hits. AID 504466. HEK293T ELG1-luciferase reporter, luminescence, 16 h. Potency, µM (titrated, usually from 46 µM), without a hit: at the highest dose activity change, positive = activation, most hits filed as activators; note: % of control where 0% means no effect; nearly all actives have a fitted effect of over 60% in size
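16 hr compound incubation (37 °C, 5% CO2) of HEK293T cells carrying luciferase-tagged ELG1; luciferase then measured by ONE-Glo luminescence after 30 min at RT.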
SMN2 splice up: SMN2 splice variant enhancement; HEK293 SMN2-luciferase splicing reporter, luminescence, 30-36 h; Potency, µM (top dose mostly 46.1 µM), inactives show at the top dose activity change, positive = activation, actives largely listed as activators; 210,000 compounds, 2.8% hits; AID 1458; note: % of control where 0% means no effect; nearly all actives have a fitted effect of over 55% in size
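qHTS luciferase splicing reporter: luminescence rises when SMN2 exon 7 is included in transfected HEK293 cells. Compound exposure lasted 30-36 h at 37C, with 4.5 mM final sodium butyrate as control, followed by a ONE-Glo read.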
Starred values were filed as active, the others as inactive; ? = inconclusive; nt = no result given; [ ] = remark or other dose. Calls come from the whole dose curve; as a rule, active = well fitted curve in the direction sought with a large enough effect; inconclusive = small, poorly fitted or top-dose-only effect, or another doubt; inactive = no such curve, though single readings can be large; an effect the other way counts as inactive or inconclusive. Potency is the fitted concentration of half-maximal effect.

SMILES	Rab9 prom act	KinaseGlo FLuc	NPC1 prom act	FLuc counter	ELG1 genotoxic	SMN2 splice up
COc1cccc(-c2cc(=O)c3cc(O)ccc3o2)c1	nt	-8%	nt	nt	nt	nt
COc1ccc(/C=N/NC(=O)C(C)Sc2ccccn2)cc1[N+](=O)[O-] (centres undefined)	-9%	1%	1%	-6%	0%	-25%
CCNc1nc(N)nc(-c2cc(Cl)ccc2O)n1	1.3µM*	-1%	4µM*	1.7µM*	?	11µM*
O=C(N=Nc1c(O)[nH]c2ccccc12)c1ccc(CN2CCOCC2)cc1	-7%	8%	-1%	?	-5%	-11%
COc1ccc(N2CCN(CCCNC(=O)c3ccc4nc(N5CCCCC5)sc4c3)CC2)cc1	nt	nt	nt	?	nt	0.79µM*
O=C(Nc1ccccc1N1CCOCC1)c1cnccn1	4%	-6%	-8%	1%	1%	0%
Cc1nc2c(ccc3nc(NC(=O)c4ccc5c(c4)OCCO5)sc32)s1	0.71µM*	-9%	0.32µM*	0.21µM*	?	?
O=C(NC1CC1)c1cccc(Nc2ccc(-c3ccc4c(c3)OCCO4)nn2)c1	2µM*	-16%	?	0.6µM*	?	?
CSc1nsc(SCC(=O)Nc2ccc(F)cc2)n1	5%	nt	0%	-20%	8%	nt
Cc1c(C(N)=O)sc2nc(-c3ccccc3)cn12	?	0%	?	19µM*	?	30%
O=C(N/N=C/c1cccc(Cl)c1)c1c(O)c2c([nH]c1=O)CCCC2	2.5µM*	nt	2.8µM*	?	?	nt
Nc1ccc(N=Nc2ccccc2)c(N)n1	12%	0%	26%	17µM*	?	?
O=C1N=C(N2CCCCC2)S/C1=C\c1cn[nH]c1-c1ccccc1	15%	1%	21%	7.6µM*	-1%	?
NS(=O)(=O)c1ccc(NCc2nc3ccccc3[nH]2)cc1	nt	1%[7.66 µM]	nt	nt	nt	-4%[9.22 µM]
CCOc1cc(/C=N\Nc2nc(-c3ccc(C)cc3)c(NC(C)=O)s2)ccc1O	-3%	nt	0%	27µM*	0%	nt
CCOc1ccc(C(=O)O/N=C(\N)c2ccccn2)cc1	0.5µM*	nt	0.1µM*	0.085µM*	?	nt
CCOc1ccccc1C1C(C(=O)Nc2ccccc2)=C(C)Nc2nc(-c3ccccc3)nn21 (centres undefined)	nt	nt	nt	-2%	nt	6%
CC(=O)c1sc(N/N=C/c2cccc(O)c2)nc1C	?	nt	10%	9.5µM*	?	nt
COc1ccc(-c2ccc(-c3nnc(-c4ccncc4)o3)cc2)cc1	20%	-5%	20%	?	4%	-23%
CCc1ccc(OCCCC(=O)Nc2ccc(N3CCCCC3)cc2)cc1	-1%	-1%	-3%	-1%	-1%	-22%
CCOc1ccc(NC(=O)CSc2ncn[nH]2)cc1	22%	nt	11%	?	11%	1%
CCN(CC(=O)Nc1ccc(NC(C)=O)cc1)C(=O)CCCSc1nc2ccccc2[nH]1	-1%	nt	-1%	-1%	-14%	nt
O=C(c1cc(COc2ccc(F)cc2Cl)on1)N1C[C@H]2CC[C@H]1C2	2.8µM*	nt	?	13µM*	?	nt
O=c1[nH]c(N/N=C\c2ccc(F)cc2)nc2ccccc12	1.3µM*	-5%	?	4.8µM*	?	10µM*
CCn1c(SCC(=O)Nc2ccc(N3CCOCC3)cc2)nnc1-c1ccc(OC)cc1	-3%	-3%	-2%	15µM*	-6%	-12%
CNC(=O)NC(=O)CSc1nc2sccc2c(=O)n1-c1ccccc1	5%	nt	1%	2%	2%	nt
N/C(=N\OC(=O)COc1ccc(Cl)cc1)c1cccnc1	1%	0%	4%	?	9%	19%
Fc1ccc(-c2nc3ccncc3[nH]2)cc1	20%	?	23%	?	6%	10%
Cc1ccc(NC(=O)C(=O)NNC(=O)c2cccs2)cc1	18%	-2%	6%	?	-2%	2%
